ST2 inh – inhibitors of human ST2 (IL1RL1) binding to IL-33, primary screen, biochemical, AlphaLISA; Interleukin-1 receptor-like 1 (Homo sapiens), Q01638; AlphaLISA ST2-Fc/biotin-IL-33 interaction, 1 h; inhibition, % for hits at 17 µM; 2.3% of 78,000 active; in the data active means inhibition above about 30%
Target sequence (Q01638 whole entry, looked up): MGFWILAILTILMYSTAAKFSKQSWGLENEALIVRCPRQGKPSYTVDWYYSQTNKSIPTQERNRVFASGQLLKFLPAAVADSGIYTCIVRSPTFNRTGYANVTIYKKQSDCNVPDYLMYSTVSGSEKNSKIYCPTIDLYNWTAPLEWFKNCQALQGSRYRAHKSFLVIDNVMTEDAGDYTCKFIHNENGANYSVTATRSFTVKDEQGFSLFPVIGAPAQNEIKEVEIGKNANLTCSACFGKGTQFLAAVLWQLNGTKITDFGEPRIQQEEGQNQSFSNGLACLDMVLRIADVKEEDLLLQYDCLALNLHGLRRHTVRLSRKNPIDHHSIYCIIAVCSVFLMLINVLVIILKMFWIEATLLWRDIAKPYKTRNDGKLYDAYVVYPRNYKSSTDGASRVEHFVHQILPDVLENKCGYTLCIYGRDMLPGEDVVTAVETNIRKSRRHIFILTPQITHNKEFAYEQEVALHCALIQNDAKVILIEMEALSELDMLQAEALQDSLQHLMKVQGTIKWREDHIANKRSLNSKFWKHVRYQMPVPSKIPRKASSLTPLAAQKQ
Of the large screens only hits and unclear results are named; the others gave an inactive call. Shown is part of a subset that was picked to be rich in hits.

COc1cc(C=Nc2c(C)n(C)n(-c3ccccc3)c2=O)c([N+](=O)[O-])cc1OC	none
CCc1nc(C2CC(=O)Nc3n[nH]c(-c4cccs4)c32)c(C)[nH]1 (stereo not drawn)	none
Cc1c(C(C)NCCCc2ccccc2)cnn1-c1cccc(F)c1 (stereo not drawn)	none
COc1ccc(Br)cc1C1C(C#N)=C(N)Oc2c1c(C)nn2-c1ccccc1 (stereo not drawn)	none
COc1cccc(-c2ncnn2-c2ccc(Cl)cc2)c1OC	none
O=C(CN1C(=O)CCC1=O)Nc1nc(-c2ccc(F)cc2)cs1	none
N#Cc1ccc(/C=C2\NC(=O)N(Cc3ccc(Cl)cc3)C2=O)cc1	ST2 inh 30.0%
Cc1ccc(NC(=O)COc2ccc(Cl)cc2)cc1[N+](=O)[O-]	none
Cc1cc(-c2cc(NC3CCNCC3)nc3[nH]ccc23)c(=O)[nH]c1C	ST2 inh 38%
COc1cc(/C=C/C(=O)O)cc(OC)c1OC	none
CC(C)c1ccc(OCC(O)CN2CCN(Cc3ccc4c(c3)OCO4)CC2)cc1 (stereo not drawn)	none
C=CCSc1nnc2c(n1)OC(c1ccncc1)N(C(C)=O)c1ccccc1-2 (stereo not drawn)	none
O=C(NC1CCC(n2cnnc2)CC1)c1cn2ccsc2n1 (stereo not drawn)	none
O=C1OC(c2cccc([N+](=O)[O-])c2)=N/C1=C\c1ccc(Cl)cc1Cl	none
O=C(CSc1ncn[nH]1)c1ccc(Br)cc1	none
O=C1[C@@H]2[C@H](C(=O)N1c1ccccc1)[C@H]1C=C[C@@H]2C12CC2	none
C(=Nc1cnc2ccccc2c1)c1c2n(c3ccccc13)CCCN2	ST2 inh 30.0%
COc1ccc2c(c1)oc(=O)n2CN1CCN(Cc2ccc3c(c2)OCO3)CC1	none
O=C1OC(c2cccc(I)c2)=N/C1=C\c1ccc(Br)cc1	none
CCN(CCNS(C)(=O)=O)c1ccc(N)c(C)c1	ST2 inh 35%
Cc1cc(Sc2ccccc2NC(=O)Nc2cccc(Cl)c2)n2ncnc2n1	none
COc1ccccc1/C=C/C1=NC(=C\c2ccccc2[N+](=O)[O-])/C(=O)O1	none
O=C(CCc1ccco1)NC1CCCN(CCc2ccccc2)C1 (stereo not drawn)	ST2 inh 31.0%
Cc1ccc2oc(-c3ccc(NC(=O)c4ccccc4Cl)cc3O)nc2c1	none
Cc1ccc(N=Cc2nc(-c3ccc(Br)cc3)oc2O)cc1Cl	none
O=C(CCC1CCN(C(=O)NC2CCS(=O)(=O)C2)CC1)NCc1ccc(F)cc1 (stereo not drawn)	none
CN(C)c1nc2c(c(=O)n(C)c(=O)n2C)n1CCSc1nc2ccccc2s1	none
Cc1c(N=Cc2cc([N+](=O)[O-])ccc2N2CCCCCC2)c(=O)n(-c2ccccc2)n1C	ST2 inh 42.0%
N=C1S/C(=C/c2ccc(-c3ccccc3C(=O)O)o2)C(=O)N1c1nccs1	none
COc1ccc2cc3cc(C(=O)NCc4ccc(C)cc4)sc3nc2c1	ST2 inh 31.0%
Cn1c(=O)c2c(nc(N3CCCCC3)n2Cc2c(Cl)cccc2Cl)n(C)c1=O	ST2 inh 31%
COc1ccc(/C=C2\SC(N3CCCC3)=NC2=O)cc1OC	none
CC(=O)c1ccc(NC(=O)O[C@@H]2CO[C@H]3[C@@H]2OC[C@@H]3NC(=O)NC2CCCCC2)cc1	none
COc1ccc2[nH]c(CN3CCC(CCC(=O)NCC4CCCO4)CC3)c(C)c2c1 (stereo not drawn)	none
Cc1cc(C)cc(-n2nc3c(c2NC(=O)c2ccco2)CSC3)c1	none
Nc1c(Oc2ccccc2)c(Oc2ccccc2)c(N)c2c1C(=O)c1ccccc1C2=O	ST2 inh 92%
Cc1c(NC(=O)C2CC2)cccc1[N+](=O)[O-]	none
COc1cc(-c2nc3sc4c(c3c(=O)[nH]2)CCCC4)ccc1O	none
C=CCn1cc(C(=O)NC2CCCCC2)c(=O)c2cc(S(=O)(=O)N(CC)CC)ccc21	none
CN(CC1CCCNC1)C(=O)c1ccc(CSc2ncccn2)o1 (stereo not drawn)	none
CCOC(=O)c1cccc(NS(=O)(=O)c2ccc3[nH]c(=O)sc3c2)c1	none
Cc1oc(N=Cc2cn(Cc3ccccc3)c3ccccc23)c(C#N)c1C	ST2 inh 46.0%
CC1CCCN(C(=O)CCS(=O)(=O)c2cccc3nsnc23)C1 (stereo not drawn)	none
COc1ccc(C2C(C#N)=C(N)OC3=C2C(=O)CC(C)(C)C3)cc1C (stereo not drawn)	none
O=C(CN1C(=O)/C(=C/c2ccccc2F)Sc2ccccc21)NCCN1CCOCC1	none
CCN1CCN(c2c([N+](=O)[O-])nn(-c3ccccc3)[n+]2[O-])CC1	none
Cc1nc(N2CCC(C(=O)NCCSc3nncn3C)CC2)nc2ccc(C(C)C)cc12	none
O=C(O)c1ccccc1C1CCN(C(=O)c2ccc3cc[nH]c3c2)C1 (stereo not drawn)	none
O=C(c1ccc2nc3ccc(Cl)cc3c(=O)n2c1)N1CCN(c2ccc(F)cc2)CC1	none
Cc1ccc2oc(-c3ccc(NC(=O)c4cccnc4)cc3O)nc2c1	none
COc1cccc(-c2ncnn2-c2sc3c(c2C#N)CCCCC3)c1OC	none
COc1cc(NC2OC(=O)c3ccccc32)c(OC)cc1Cl (stereo not drawn)	none
CN1C[C@@H](NC(=O)c2cccnc2)C[C@H]1c1nc(-c2ccc(Cl)cc2)no1	none
O=C(Nc1ccsc1)N[C@H]1C[C@H]2C(=O)NC[C@@H](CCC(=O)N3CCN(c4ccccn4)CC3)N2C1	ST2 inh 52%

High-throughput results as filed in PubChem BioAssay.
